Measured values as given in PubChem BioAssay (Tox21).
Records with an inconclusive call do not appear. Active and inactive are the calls of the source. The call rests on the fitted dose curve.

Legend:
[1] = target: Acetylcholinesterase (Homo sapiens) (UniProt P22303); test: Acetylcholinesterase (AChE) small molecule antagonists: colormetric cell-based qHTS assay (AID 1347395); further: nearly all actives have a fitted effect of over 30% in size
Method in brief: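 SH-SY5Y cells attached overnight, exposed to compound 30 min at 37 C, then given DTNB/acetylthiocholine; after 90 min at 37 C, colorimetric thiocholine read gives cellular AChE activity.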

[2] = target: Acetylcholinesterase (Homo sapiens) (UniProt P22303); test: Acetylcholinesterase (AChE) small molecule antagonists: enzyme-based qHTS assay (AID 1347397); conditions: Potency: AChE enzyme activity inhibition; outcome: AChE enzyme activity inhibition; further: nearly all actives have a fitted effect of over 55% in size
Method in brief: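 Recombinant human AChE, dispensed at 50 mU/mL, was preincubated with Tox21 10K compounds or DMSO vehicle for 30 min at room temperature. DTNB plus acetylthiocholine was then added, and thiocholine was measured colorimetrically after a further 10 min.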

[3] = target: Acetylcholinesterase (Homo sapiens) (UniProt P22303); test: Acetylcholinesterase (AChE) small molecule antagonists: fluorescence cell-based qHTS assay (AID 1347398); conditions: Potency: AChE activity; outcome: AChE activity; further: nearly all actives have a fitted effect of over 50% in size
Method in brief: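 Human SH-SY5Y cells were plated overnight at 37 C, exposed to compound for 30 min at 37 C, 5% CO2, then given acetylthiocholine plus Thiolite Green for 40 min at room temperature; thiocholine fluorescence (Ex/Em 490/520 nm) reports endogenous AChE activity.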

[4] = target: Acetylcholinesterase (Homo sapiens) (UniProt P22303); test: Acetylcholinesterase (AChE) small molecule antagonists: enzyme-based qHTS assay with human liver microsomes (AID 1347399); conditions: Potency: qHTS inhibition; outcome: qHTS inhibition; further: nearly all actives have a fitted effect of over 60% in size
Method in brief: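 Recombinant human AChE (50 mU/mL in the enzyme mix) and human liver microsomes (0.25 mg/mL final) were preincubated with compound and NADPH (0.25 mg/mL final) for 30 min at 37 C. Acetylthiocholine/DTNB was then added; thiocholine was read colorimetrically after 10 min at room temperature.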
On the % scale 0 is the no-effect control and ±100 the full control effect.

Acetylcholinesterase (Homo sapiens), sequence (P22303 whole entry, looked up): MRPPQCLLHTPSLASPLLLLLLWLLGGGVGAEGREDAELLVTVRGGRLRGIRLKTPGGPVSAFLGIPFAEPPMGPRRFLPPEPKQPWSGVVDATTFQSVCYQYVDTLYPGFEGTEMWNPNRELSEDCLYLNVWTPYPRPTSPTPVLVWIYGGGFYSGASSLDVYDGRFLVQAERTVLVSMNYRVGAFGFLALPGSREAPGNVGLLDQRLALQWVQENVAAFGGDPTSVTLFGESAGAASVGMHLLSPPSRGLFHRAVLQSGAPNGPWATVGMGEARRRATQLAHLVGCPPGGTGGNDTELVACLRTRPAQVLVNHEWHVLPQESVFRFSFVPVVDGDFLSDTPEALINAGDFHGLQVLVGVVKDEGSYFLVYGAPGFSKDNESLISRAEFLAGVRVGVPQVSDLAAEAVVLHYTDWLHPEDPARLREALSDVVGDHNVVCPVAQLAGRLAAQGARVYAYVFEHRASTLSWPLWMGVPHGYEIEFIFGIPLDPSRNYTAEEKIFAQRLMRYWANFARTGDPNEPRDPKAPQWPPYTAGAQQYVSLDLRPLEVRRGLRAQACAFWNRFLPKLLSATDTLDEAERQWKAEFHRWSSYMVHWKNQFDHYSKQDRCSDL

OC[C@H]1O[C@@H]2O[C@H]3[C@H](O)[C@@H](O)[C@@H](O[C@H]4[C@H](O)[C@@H](O)[C@@H](O[C@H]5[C@H](O)[C@@H](O)[C@@H](O[C@H]6[C@H](O)[C@@H](O)[C@@H](O[C@H]7[C@H](O)[C@@H](O)[C@@H](O[C@H]8[C@H](O)[C@@H](O)[C@@H](O[C@H]9[C@H](O)[C@@H](O)[C@@H](O[C@H]1[C@H](O)[C@H]2O)O[C@@H]9CO)O[C@@H]8CO)O[C@@H]7CO)O[C@@H]6CO)O[C@@H]5CO)O[C@@H]4CO)O[C@@H]3CO
inactive: Potency [1] | Potency [2] | Potency [3] | Potency [4]

N[C@H]1C(O)O[C@H](CO)[C@@H](O)[C@@H]1O (stereo not given in full)
inactive: Potency [1] | Potency [2] | Potency [3] | Potency [4]

Cc1cc(C)cc([N+](=O)[O-])c1
inactive: Potency [1] | Potency [2] | Potency [3] | Potency [4]

COC(=O)c1ccc(NC(C)=O)cc1OC
inactive: Potency [1] | Potency [2] | Potency [3] | Potency [4]

O=S(=O)(O)c1ccccc1O
inactive: Potency [1] | Potency [2] | Potency [3] | Potency [4]

CC1=CCC(=C(C)C)CC1
inactive: Potency [1] | Potency [2] | Potency [3] | Potency [4]

CN(C)CCc1c[nH]c2ccc(CS(=O)(=O)N3CCCC3)cc12
inactive: Potency [1] | Potency [2] | Potency [3] | Potency [4]

CC1=CP(=O)(c2ccccc2)CC1 (stereo not given)
inactive: Potency [1] | Potency [2] | Potency [3] | Potency [4]

N[C@@H](CSCCCO)C(=O)O
inactive: activity, negative = inhibition [1] -1.97% [at 23.6 µM] | activity change, negative = inhibition [2] 1.52% [at 23.6 µM] | activity change, negative = inhibition [3] 1.96% [at 23.8 µM] | activity change, negative = inhibition [4] -0.67% [at 23.6 µM]

CC(=O)OC(C)C[N+](C)(C)C (stereo not given)
inactive: Potency [1] | Potency [2] | Potency [3] | Potency [4]

CCN(CC)C(C)=O
inactive: Potency [1] | Potency [2] | Potency [3] | Potency [4]

CC(C)(C)c1nnc(NS(=O)(=O)c2ccc(N)cc2)s1
inactive: Potency [1] | Potency [2] | Potency [3] | Potency [4]

CC(C)(COC(=O)c1ccccc1)COC(=O)c1ccccc1
inactive: Potency [1] | Potency [2] | Potency [3] | Potency [4]

CC(C)=CCC/C(C)=C/C#N
inactive: Potency [1] | Potency [2] | Potency [3] | Potency [4]

O=C(O)c1ccc2c(c1)nc(C(=O)NC1CCN(C3CC3)CC1)n2Cc1cc(-c2ccc(Cl)s2)on1
inactive: activity, negative = inhibition [1] -6.96% [at 23.6 µM] | activity change, negative = inhibition [2] 2.26% [at 23.6 µM] | activity change, negative = inhibition [3] -24.8% [at 23.8 µM] | activity change, negative = inhibition [4] 0.834% [at 23.6 µM]

CCOc1ccc(O)cc1
inactive: Potency [1] | Potency [2] | Potency [3] | Potency [4]

CO[Si](CCCNc1ccccc1)(OC)OC
inactive: Potency [1] | Potency [2] | Potency [3] | Potency [4]

CC(C)(C)OC(=O)N1C[C@@H](F)C[C@H]1C(=O)O
inactive: Potency [1] | Potency [2] | Potency [3] | Potency [4]

CN1CCN(C(=O)C2CCCCC2)CC1
inactive: Potency [1] | Potency [2] | Potency [3] | Potency [4]

CC1=C(/C=C/C(C)=C/C=C/C(C)=C\C(=O)O)C(C)(C)CCC1
inactive: Potency [1] | Potency [2] | Potency [3] | Potency [4]

CCOCCOCCOC(C)=O
inactive: Potency [1] | Potency [2] | Potency [3] | Potency [4]

CCCCCCC1CCC(=O)O1 (stereo not given)
inactive: Potency [1] | Potency [2] | Potency [3] | Potency [4]

CC(C)COC(=O)CC(C(=O)OCC(C)C)S(=O)(=O)O (stereo not given)
inactive: Potency [1] | Potency [2] | Potency [3] | Potency [4]

ClC(Cl)(Br)Br
inactive: Potency [1] | Potency [2] | Potency [3] | Potency [4]

O=C1CCCCCCCCCCC(=O)OCCO1
inactive: Potency [1] | Potency [2] | Potency [3] | Potency [4]

CCCCCN(CCCCC)C(=O)C(CCC(=O)O)NC(=O)c1ccc(Cl)c(Cl)c1 (stereo not given)
inactive: Potency [1] | Potency [2] | Potency [3] | Potency [4]

C=CC(=O)[O-].C=CC(=O)[O-].[Zn+2]
inactive: Potency [1] | Potency [2] | Potency [3] | Potency [4]

CCCCN1C(=O)[C@@H]([C@H](O)C2CCCCC2)NC(=O)C12CCN(Cc1ccc(Oc3ccc(C(=O)O)cc3)cc1)CC2
inactive: Potency [1] | Potency [2] | Potency [3] | Potency [4]

SCCCCCCCCS
inactive: Potency [1] | Potency [2] | Potency [3] | Potency [4]

Oc1ccc(Cl)cc1C1CCCC1
inactive: Potency [1] | Potency [2] | Potency [3] | Potency [4]

O=C(O)/C=C/c1ccc(O)c(O)c1
inactive: Potency [1] | Potency [2] | Potency [3] | Potency [4]

Cc1ccc(N(CCO)CCO)cc1
inactive: Potency [1] | Potency [2] | Potency [3] | Potency [4]

CCN(CC)c1ccc(C=O)cc1
inactive: Potency [1] | Potency [2] | Potency [3] | Potency [4]

COC(/C=C(\C)CCC=C(C)C)OC
inactive: Potency [1] | Potency [2] | Potency [3] | Potency [4]

NC(=O)Nc1ccc(Cl)cc1
inactive: Potency [1] | Potency [2] | Potency [3] | Potency [4]

c1ccc(-c2nn[nH]n2)cc1
inactive: Potency [1] | Potency [2] | Potency [3] | Potency [4]

CC(=O)c1cccnc1
inactive: Potency [1] | Potency [2] | Potency [3] | Potency [4]

Cc1cccc(C)c1NC(=O)c1ccccc1C(=O)O
inactive: Potency [1] | Potency [2] | Potency [3] | Potency [4]

CCCCCCNC(=O)n1cc(F)c(=O)[nH]c1=O
inactive: Potency [1] | Potency [2] | Potency [3] | Potency [4]

CC(C)c1ccc2c(c1)CC[C@H]1[C@](C)(CN)CCC[C@]21C
inactive: Potency [1] | Potency [2] | Potency [3] | Potency [4]
